# Bioassay records (PubChem)
# Shown are actives, neighbours in structure and some others; about 3.7% of the full set was active somewhere.
# PfHsp90 set2 – growth inhibition of PfHsp90-expressing yeast, primary screen, antimalarial PfHsp90 inhibitor project, S. cerevisiae, BacTiter-Glo luminescence, single point, set 2; BacTiter-Glo ATP, 48 h; yeast lacking PDR1 and PDR3 efflux regulators; inhibition, % at 9.4 µM; 310,000 tested, 0.32% active;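 active = every replicate shows inhibition above about 80%, whatever the replicate mean, limit read from the data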
# tim10-1 inh – growth inhibitors of tim10-1 mutant yeast, primary screen, luminescence, uHTS; AID 463190, 2010; inhibition, % at 20 µM; 330,000 tested, 2.2% active; S. cerevisiae tim10-1 ts strain growth, BacTiter-Glo, 24 h;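 active = inhibition of at least 40%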;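 note: mutant grown at 25 °C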
# Rce1 inhib – yeast Rce1p protease inhibitors, primary screen, biochemical, fluorescence, cell-free homogeneous; CAAX prenyl protease 2 (Saccharomyces cerevisiae (strain ATCC 204508 / S288c)), Q03530; yeast membranes, quenched prenylated peptide cleavage fluorescence; calls only; 290,000 tested, 0.27% active;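 active = fall in fluorescence gain of 50% or more versus controls, with final raw signal at or below 3038400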
# Target sequence (Q03530 whole entry, looked up): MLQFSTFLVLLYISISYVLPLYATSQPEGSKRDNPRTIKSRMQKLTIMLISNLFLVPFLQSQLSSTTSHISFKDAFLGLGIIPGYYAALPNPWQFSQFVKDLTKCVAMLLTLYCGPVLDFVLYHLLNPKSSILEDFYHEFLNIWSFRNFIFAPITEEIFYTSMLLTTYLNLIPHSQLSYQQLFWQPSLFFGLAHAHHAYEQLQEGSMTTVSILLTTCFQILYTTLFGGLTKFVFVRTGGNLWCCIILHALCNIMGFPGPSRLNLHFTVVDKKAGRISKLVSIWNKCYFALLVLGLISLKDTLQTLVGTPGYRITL
# tim23-1 inh – growth inhibitors of tim23-1 mutant yeast, primary screen, luminescence, uHTS. S. cerevisiae tim23-1 growth, BacTiter-Glo luminescence, 24 h. inhibition, % at 20 µM. 330,000 tested, 1.3% active. AID 463212, 2010;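 active = growth inhibition of the mutant yeast at or above 50%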;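 note: temperature-sensitive mutant grown at 25 °C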
# TIM10 inh – growth inhibitors of isogenic TIM10 control yeast, primary screen, counter-screen for tim10-1 yeast inhibitor project, luminescence, uHTS; inhibition, % at 10 µM; S. cerevisiae TIM10 strain growth, BacTiter-Glo luminescence, 24 h; 330,000 tested, 1.4% active; AID 463195, 2010;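 active = inhibition of 40% or more at the single tested concentration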;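 note: wild-type TIM10 isogenic control strain grown at permissive 25 °C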
# tim10 confirm – growth inhibitors of wild-type TIM10 yeast, confirmation, counter-screen for tim10-1 synthetic lethality project, single concentration, luminescence, S. cerevisiae | shares compounds with TIM10 inh | AID 463215, 2010 | S. cerevisiae tim10 strain growth, BacTiter-Glo luminescence, 24 h | 4,600 tested, 63% active | inhibition, % at 10 µM;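 active = inhibition of yeast growth at or above a set limit in either of two replicates at 10 µM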; note: this counterscreen used the strain with wild-type TIM10
# tim23-1 conf – tim23-1 mutant yeast growth inhibitors, confirmation, luminescence, single concentration | S. cerevisiae tim23-1 growth, BacTiter-Glo luminescence, 24 h | 4,400 tested, 83% active | shares compounds with tim23-1 inh | inhibition, % at 20 µM | AID 463218, 2010;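 active = inhibition above about 39% in either of two replicate wells at 20 µM, limit read from the data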;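 note: temperature-sensitive tim23-1 mutant grown at 25 °C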
# A number is an active result; i = inactive; nt = not tested or not shown.
SMILES,PfHsp90 set2,tim10-1 inh,Rce1 inhib,tim23-1 inh,TIM10 inh,tim10 confirm,tim23-1 conf
Cc1ccnc2c1ccc1c(C)ccnc12,i,i,nt,70.9,50.0,i,59.7
CC1CCN(S(=O)(=O)c2ccc(C(=O)N3CCCC3C(=O)O)cc2)CC1 (stereo not given),i,i,nt,i,i,nt,nt
CCC(O)(CC)C(=O)N/N=C/c1cc(Br)cc(Br)c1O,i,i,i,66.9,57.9,49.0,73.0
CCN1C(=O)/C(=C\c2ccncc2)SC1=S,i,i,i,68.0,51.5,39.2,i
O=C(NNc1cccc(Cl)n1)c1c(F)cccc1F,nt,i,i,i,i,nt,nt
CCCCSc1ccc2nc(-c3ccc(C#N)cc3)cn2c1,i,i,i,i,i,nt,nt
Cc1ccc2cc3cc(C(=O)N4CC(C)CC(C)C4)oc3nc2c1 (stereo not given),i,i,nt,52.5,48.0,39.2,60.5
Nc1ccc(-c2nc3c(ccc4ccccc43)[nH]2)cc1,i,i,i,57.6,65.8,66.1,52.2
CCN1C(=O)/C(=C/c2nc3ccccc3c(=O)n2-c2ccccc2)c2ccccc21,i,i,i,i,43,i,nt
CN1CCN(S(=O)(=O)c2ccc(SCCOc3ccc(Cl)cc3)nc2)CC1,i,i,nt,60.9,64.7,68.9,38.6
COc1ccc(N(CC(=O)Nc2cc(Cl)ccc2OC)S(=O)(=O)c2c(C)[nH]c(=O)[nH]c2=O)cc1,i,i,i,i,44,i,nt
COc1cccc(/C=C/C(=O)c2cccc([N+](=O)[O-])c2)c1,i,i,i,i,i,nt,nt
CCCCOc1c(C(=O)Nc2ccccc2)nnn1-c1ccccc1,i,i,i,i,i,nt,nt
Cc1ncc(CN2CCC(CO)(CCc3ccccc3)CC2)s1,i,i,i,i,i,nt,nt
O=C(O)CN1C(=O)c2cccc3c(Br)ccc1c23,i,i,i,i,i,nt,nt
COc1ccc(N=Cc2cc(Cc3ccccc3Cl)cc([N+](=O)[O-])c2O)cc1OC,110.6,i,i,80.4,60.2,48.1,i
COc1ccccc1C(=O)Nc1cc(C)on1,i,i,nt,i,i,nt,nt
COc1ccccc1/C=C/C=N/N1CCN(Cc2cccc3ccccc23)CC1,nt,i,i,i,i,nt,nt
CNc1nnc(-c2cc3cc(Cl)ccc3oc2=O)s1,nt,i,i,i,46,33,nt
O=C1Nc2ccccc2/C1=C/c1ccccc1F,i,i,i,52.8,55.9,57.2,45.0
Cc1ccc(NC(=O)COc2cccc(-n3cnnn3)c2)cc1S(=O)(=O)N1CCOCC1,i,i,nt,i,i,nt,nt
O=C(N/N=C/c1c(O)ccc2ccccc12)c1cccc(C(F)(F)F)c1,90.6,i,i,55.8,42.8,i,44.5
CCCc1nc2oc3c(NCC(C)O)ncnc3c2c2c1CCCC2 (stereo not given),nt,i,i,i,41,45,nt
CCOC(=O)c1cc(-c2ccncc2)nc2c1c(C)nn2C,i,i,i,53.2,45.3,41.4,50.8
O=C(COc1ccc(Cl)cc1)Nc1ccc2c(c1)CCC2,i,i,i,i,41,i,nt
SMILES,PfHsp90 set2,tim10-1 inh,Rce1 inhib,tim23-1 inh,TIM10 inh,tim10 confirm,tim23-1 conf
NC(=O)c1cc2cc([N+](=O)[O-])ccc2oc1=O,i,i,i,i,i,nt,nt
C/C(=N\NC(=S)NC1CCCCC1)c1ccc(Cl)c(Cl)c1,i,i,i,i,i,nt,nt
COc1ccc2cc3cc(C(=O)N4CCN(Cc5ccc6c(c5)OCO6)CC4)oc3nc2c1,i,i,i,68.4,40.2,i,83.0
O=C(c1ccco1)N1CCCC(c2nc3c(nnn3Cc3ccc(Cl)cc3Cl)c(=O)[nH]2)C1 (stereo not given),i,i,i,i,i,nt,nt
Cc1cccc(S(=O)(=O)NC2CCCCCCC2)c1,i,i,i,i,i,nt,nt
Cc1csc(NC(=O)CS(=O)(=O)c2ccccc2)n1,nt,i,i,i,i,nt,nt
CC(C(=O)NCc1cccnc1)c1ccc([N+](=O)[O-])cc1 (stereo not given),i,i,i,i,i,nt,nt
O=C(CN1CCN(S(=O)(=O)c2ccc(F)cc2)CC1)Nc1ccc(F)cc1F,i,i,i,i,i,nt,nt
O=C(NC(=S)Nc1ccc(O)cc1)C1CCCC1,i,i,nt,54.5,43.6,33.3,54.5
COC1OCC(O)C(OC(=O)c2ccccc2)C1OC(=O)c1ccccc1 (stereo not given),i,nt,nt,nt,nt,nt,nt
CCOC(=O)N1CCC2(CC1)C(C#N)=C(N)Oc1c2c(C)nn1-c1cccc(Cl)c1,i,i,i,58.4,43.8,i,58.0
COC(=O)c1ccc2nc(NC(=O)C3CCCCC3)sc2c1,i,i,i,i,i,nt,nt
CNC(=S)N/N=C(\C)c1ccc(C(C)(C)C)cc1,i,i,i,50.0,48.1,i,i
O=S(=O)(/N=C(/Nc1cccc2ccccc12)c1ccccc1)c1cccs1,i,i,i,i,43,i,nt
CCOC(=O)N1CCC2(CC1)C(C#N)=C(N)Oc1c2sc2nc(C)cc(C)c12,i,i,i,60.8,51.0,36.0,51.2
CCC(C)NC(=O)C(Cc1ccccc1)NS(=O)(=O)c1ccc2c(c1)oc(=O)n2C (stereo not given),i,i,i,i,i,nt,nt
O=C(NC12CC3CC(CC(C3)C1)C2)c1ccc(-c2ccc(Br)cc2)o1,i,i,i,i,49,54,nt
CCOC(=O)N1CCN(S(=O)(=O)c2ccc(C(=O)NNc3nc4c(C)cc(C)cc4s3)cc2)CC1,nt,i,i,i,i,nt,nt
O=C1/C(=C/c2ccncc2)SC(=S)N1C1CCCCC1,i,i,i,50.8,50.1,i,38.6
Clc1cccc(Nc2ncnc3ccc(Br)cc23)c1,i,i,i,53.9,48.5,44.1,49.9
CCC(=O)NC(c1ccc(OC)cc1)c1cc(Cl)c2cccnc2c1O (stereo not given),i,i,i,i,i,nt,nt
Fc1ccc(C2=Nc3cccc4cccc(c34)N2)cc1,i,i,i,i,44,i,nt
COc1ccc(CCNC(=S)N2CCN(S(=O)(=O)c3ccccc3)CC2)cc1,nt,i,i,i,i,nt,nt
CN1/C(=C\C(=O)COC(=O)c2ccc([N+](=O)[O-])o2)C(C)(C)c2ccccc21,nt,i,i,i,65,75,nt
Cc1ccccc1-c1noc(-c2ccc(O)cc2)n1,i,i,i,87.7,48.2,61.5,73.2
CC(C)(C)c1ccc(S(=O)(=O)N2CCC(c3nc4ccc(Cl)cc4[nH]3)CC2)cc1,i,i,i,63.8,49.9,56.0,i
COc1cccc(C(NC(C)=O)c2ccc3cccnc3c2O)c1 (stereo not given),i,i,nt,i,i,nt,nt
